37 compounds from PMC5540273 (PLoS ONE, 2017) can be followed below.
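Also: KINOMEscan kinase panel screen.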

The test system of one experiment is CAMK1D. Conditions: concentration: 1 μM, replicates: in singlicate; n = 1.
On to `CCn1cnc2c(NCc3ccccc3)ncnc21` [SKF-96418], for which the “%Inh” value is reported as 1%. Same read-out and setting: as for `CC(C)(C)c1ccc(C(=O)Nc2cn3cc(-n4ccnc4)ccc3n2)cc1`, the figure is 6%; as for `COc1cc(Nc2nccc(N3CCC(NS(=O)(=O)c4ccc(NC(C)=O)cc4)CC3)n2)cc(OC)c1OC` [GSK1379825], 15%; as for `CCNC(=O)/C=C/c1n[nH]c2cc(Sc3ccccc3C(=O)NC)ccc12`, 22%.

In a further experiment the test system is CAMK1G. The following applies: concentration: 1 μM, replicates: in singlicate; n = 1.
Take `CN(c1ccc2c(c1)nc(NCc1ccccc1)n2C)c1ccnc(Nc2ccc(CS(C)(=O)=O)cc2)n1.Cl` [GW811603]: the “%Inh” value is listed as 0%.

Regarding `COc1cccc(C2=C(Nc3cccc(O)c3)C(=O)NC2=O)c1` [SB-390771], the “%Inh” value is on record as 0%. On to `O=C(Nc1c(F)cccc1F)c1cc(C(=O)c2ccccc2F)c[nH]1` [GSK1326180], for which the “%Inh” value was 6%. `CC(C)c1nc(-c2ccc(F)c(NS(=O)(=O)c3c(F)cccc3F)c2)c(-c2ccnc(Nc3ccc(N4CCOCC4)nc3)n2)s1` [GSK1804250]: the “%Inh” value came to 4%. `Cl.O=C(Nc1ccc(Oc2ccc3[nH]c(NC(=O)c4ccco4)nc3c2)cc1)Nc1cc(C(F)(F)F)ccc1F` [GW683134]: the “%Inh” value is 0%. On the same count and under the same terms, as for `c1ccc(Oc2ccc(Nc3ccnc4cc(-c5ccc(CN6CCCCC6)o5)ccc34)cc2)nc1` [GW567143], the figure is 0%; as for `N#CC1(c2cccc(C(=O)Nc3cccc(Oc4ccc5nc(NC(=O)C6CC6)sc5n4)c3)c2)CC1`, 0%. Still for that read-out and setting: as for `CNc1nccc(-c2ccc3c(N)n[nH]c3c2)n1` [GSK2206003], the figure is 22%; as for `COc1cccc(NC(=O)NCCNc2ccnc(Nc3ccc(F)cc3)n2)c1` [GSK1379879], 0%; as for `Cc1cccc(Nc2nc(N[C@H]3CCCC[C@H]3N)ncc2C(N)=O)c1.Cl` [GSK986310], 23%. Turning to `COC(=O)Nc1nc2cc(Oc3ccc(NC(=O)Nc4cccc(SC)c4)cc3)ccc2[nH]1.Cl` [GW697999], the “%Inh” value stood at 0%.

`CN(c1ccc(NC(=O)N2CCN(CCCN3CCOCC3)CC2)cc1)c1ccnc(Nc2ccc(CS(C)(=O)=O)cc2)n1.Cl` [GW830899]: the “%Inh” value was determined as 0%. Still for that read-out and setting: the value for `O=C(Nc1n[nH]c2nc(-c3ccccc3O)ccc12)C1CC1` [SB-711880] was 0%; that for `CCn1c(-c2nonc2N)nc2c(-c3ccccc3)ncc(OCCCN)c21.O=C(O)C(F)(F)F.O=C(O)C(F)(F)F` [GSK260205] was 4%.

Consider `Cc1ccc(NC(=O)c2ccnc(N3CCCCC3)c2)cc1-c1ccc(C(=O)NCC2CC2)cc1` [GW775610], for which the “%Inh” value amounted to 0%.

With `O=C(O)C(F)(F)F.O=c1[nH]ccc2nc(N[C@@H]3CCNC3)nc(Nc3ccc4c(c3)S(=O)(=O)CC4)c12` [GSK2181306], the “%Inh” value is on record as 82%. Turning to `Cc1ccccc1CC(=O)N1CCc2cc(-c3cn(C)c4ncnc(N)c34)ccc21` [GSK2603346], the “%Inh” value amounted to 19%. For `Cc1ccc(O)cc1Nc1ccnc2cc(-c3ccc(CN4CCCCC4)o3)ccc12` [GW557777], the “%Inh” value came out at 6%. Consider `COc1ccc(C2=C(Nc3cccc(O)c3)C(=O)NC2=O)cc1` [SB-390766], for which the “%Inh” value was found to be 26%. On the same count and under the same terms, the value for `Cc1ccc(O)cc1Nc1ccnc2ccc(C(C)(C)C)cc12` [GW856805] was 0%; that for `O=C(Nc1n[nH]c2nc(-c3ccccc3)ccc12)C1CC1` [SB-708999] was 79%.

Take `NCCC(NC(=O)c1cc(Br)c(-c2ccnc3[nH]ccc23)s1)c1ccccc1.O=C(O)C(F)(F)F.O=C(O)C(F)(F)F` (centres unmarked) [GSK1307810]: the “%Inh” value is 21%. Regarding `CCOc1nccc(-c2c(-c3ccc(F)cc3)ncn2C2CCNCC2)n1` [SB-249175], the “%Inh” value is recorded as 1%. As for `CN1CCN(Cc2ccc(NC(=O)Nc3ccc(N(C)c4ccnc(Nc5ccc(CS(C)(=O)=O)cc5)n4)cc3)cc2)CC1.Cl` [GW827654], the “%Inh” value was 23%. As to `Cn1cc(-c2ccc3c(c2)CCN3C(=O)Cc2cc(F)cc(F)c2F)c2c(N)ncnc21` [GSK2634140], the “%Inh” value was 0%. For the compound `Cl.Cl.NCC(NC(=O)c1cc(-c2cccnc2)c(-c2ccnc3[nH]ccc23)s1)c1ccccc1` (centres unmarked) [GSK1323434], the “%Inh” value was found to be 3%. Still for that read-out and setting: as for `Cc1ccc(NC(=O)c2cccc(N3CCCCC3)c2)cc1-c1ccc(C(=O)NCC2CC2)cc1` [GSK1917008], the figure is 0%. On the same count and under the same terms, as for `Cc1nn2c(=O)cc(N3CCO[C@H](C)C3)nc2n1Cc1cccc(Cl)c1Cl` [GSK2373693], the figure is 0%; as for `Cl.N#CCc1ccc(Nc2nccc(Nc3ccc(Oc4ccccc4)cc3)n2)cc1` [GW639905], 0%. As to `Cn1cc(-c2cnc(N)c3c(-c4ccc5c(c4)CCN5C(=O)Cc4ccccc4)csc23)cn1` [GSK2593074], the “%Inh” value turned out to be 0%.

`CC(=O)Nc1cn2nc(Oc3cccc(NC(=O)c4cccc(C(F)(F)F)c4)c3)ccc2n1`: the “%Inh” value worked out at 0%. Same read-out and setting: as for `O=C(Nc1n[nH]c2cc(-c3cccs3)ccc12)C1CC1` [SB-731284], the figure is 0%; as for `CN(c1ccc(NC(=O)Nc2cccc(Cl)c2)cc1)c1ccnc(N)n1.Cl` [GW830707], 0%. For `CCn1cnc2c(NCc3ccccc3)ncnc21` [SKF-96418], the “%Inh” value was found to be 0%. The same measure, in the same setting: as for `CC(C)(C)c1ccc(C(=O)Nc2cn3cc(-n4ccnc4)ccc3n2)cc1`, the figure is 7%; as for `COc1cc(Nc2nccc(N3CCC(NS(=O)(=O)c4ccc(NC(C)=O)cc4)CC3)n2)cc(OC)c1OC` [GSK1379825], 5%; as for `CCNC(=O)/C=C/c1n[nH]c2cc(Sc3ccccc3C(=O)NC)ccc12`, 20%.
